Most compounds without a hit are left out; they make up all but 10% or so of the library.
LMNA splice mod: LMNA splicing modulation | HeLa LMNA splicing GFP/RFP minigene ratio, 48 h | Potency, µM (doses to about 46.1 µM), inactives show at the highest dose ratio change, negative = inhibition, hits mostly inhibitors | AID 1487 | actives 0.01% (n = 200,000); active means well fitted inhibition curve with a large enough effect in the signal ratio, with a control signal flat, not every such curve was filed as active; inconclusive means small, poorly fitted or top-dose-only effect, or effect the other way, or a change in a side signal; the % refers to the signal ratio; further: potency means the concentration at half of the fitted maximal effect
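S3 HeLa cells stably expressing lamin A-EGFP splicing minigene plus DsRed2, 600 cells/well, 48 h compound exposure at 37C. Laser-scanning cytometry; analysed as GFP (500-530 nm)/RFP (575-640 nm) total intensity ratio; 0.5% DMSO vehicle.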
HPGD block: inhibitors of human 15-hydroxyprostaglandin dehydrogenase (HPGD); P15428; purified HPGD, NADH fluorescence kinetic, PGE2 substrate; Potency, µM, for inactives: at the highest dose activity change, negative = inhibition, most hits filed as inhibitors; actives 4.3% (n = 150,000); further: potency means the concentration at half of the fitted maximal effect
Target sequence (P15428 whole entry, looked up): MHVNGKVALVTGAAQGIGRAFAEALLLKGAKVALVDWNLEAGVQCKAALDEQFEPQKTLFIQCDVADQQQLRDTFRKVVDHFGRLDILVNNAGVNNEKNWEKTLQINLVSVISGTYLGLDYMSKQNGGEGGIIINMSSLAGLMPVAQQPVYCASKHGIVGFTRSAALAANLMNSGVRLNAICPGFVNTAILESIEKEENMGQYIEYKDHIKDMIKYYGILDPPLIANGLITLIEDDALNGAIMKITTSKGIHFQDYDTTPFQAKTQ
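20 nM HPGD preincubated 15 min at room temperature with compound in 50 mM Tris-HCl pH 8, 0.01% Tween 20. Started with 1 mM NAD+ and 30 uM prostaglandin E2; NADH fluorescence (360/450 nm) read 5 times over 30-s intervals, last minus first.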
PNC inhibitor: blocks assembly of the perinucleolar compartment | PC3M PTB-GFP, PNC prevalence imaging, 16 h; hits give low values | activity change (PNC), negative = inhibition, % at 10 µM | actives 3.1% (n = 140,000) | AID 2417;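 active means readout at or below -70, meaning at least 70% loss of cells showing the perinucleolar compartment, a nuclear body marking cancer cells; inconclusive means readout between -30 and a set limit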;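 further: plate controls were DMSO wells for no effect and camptothecin positive control wells for full effect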
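PC3M cells stably expressing PTB-GFP, 750–1000 cells/well, treated 16 h at 37 °C with compound (23 nl of library stock), in duplicate. After paraformaldehyde fixation and Hoechst stain, imaged at 20x; PNC prevalence scored by image analysis.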
12-hLO inh: 12-hLO (ALOX12) enzyme inhibition | purified 12-hLO, xylenol orange hydroperoxide absorbance | Potency, µM (doses to about 57.1 µM), inactives show at the highest dose activity change, negative = inhibition, most hits filed as inhibitors | AID 1452 | actives 0.12% (n = 150,000) | P18054; active means well fitted inhibition curve with a large enough effect; inconclusive means small, poorly fitted or top-dose-only effect; further: potency means the concentration at half of the fitted maximal effect; nearly all actives have a fitted effect of over 55% in size
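Hydroperoxide formation by human 12-lipoxygenase from 40 uM arachidonic acid was followed colorimetrically via ferric-xylenol orange complex, using the 573/405 nm absorbance ratio. Enzyme concentration was 150 nM, with 30 min reaction at room temperature.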
ALDH1A1 inh: ALDH1A1 (human) enzyme inhibition; AID 1030; actives 7.3% (n = 220,000); Purified ALDH1A1, NADH fluorescence, propionaldehyde substrate; Potency, µM (titrated, usually from 75.3 µM), for inactives: at the highest dose activity, negative = inhibition, most hits filed as inhibitors;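 further: potency means the concentration at half of the fitted maximal effect; plate controls were no enzyme wells and a reference inhibitor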
Target sequence (P00352 whole entry, looked up): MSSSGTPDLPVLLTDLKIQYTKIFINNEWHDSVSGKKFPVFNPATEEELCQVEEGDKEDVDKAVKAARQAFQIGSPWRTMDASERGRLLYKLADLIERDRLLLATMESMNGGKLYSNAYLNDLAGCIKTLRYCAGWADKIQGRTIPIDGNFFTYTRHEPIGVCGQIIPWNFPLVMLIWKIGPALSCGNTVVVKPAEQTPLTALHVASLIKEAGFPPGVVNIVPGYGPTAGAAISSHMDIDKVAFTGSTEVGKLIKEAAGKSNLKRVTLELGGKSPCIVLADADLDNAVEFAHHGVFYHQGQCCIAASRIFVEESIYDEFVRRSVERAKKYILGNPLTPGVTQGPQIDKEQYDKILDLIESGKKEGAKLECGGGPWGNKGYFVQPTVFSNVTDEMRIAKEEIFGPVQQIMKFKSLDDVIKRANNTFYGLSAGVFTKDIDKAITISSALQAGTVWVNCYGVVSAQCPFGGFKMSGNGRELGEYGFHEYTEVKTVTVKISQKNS
* = called active by the depositor; ? = inconclusive; . = no result given; [ ] = dose if it differs, or a comment. Unless noted, the call rests on the fitted dose curve; in most records, active means well fitted inhibition curve with a large enough effect (not every such curve was filed as active); inconclusive means small, poorly fitted or top-dose-only effect, or another doubt; inactive means no such curve, though single readings can be large or run the other way. Unless noted, on the % scale 0 is the no-effect control and ±100 the full control effect.

SMILES | LMNA splice mod | HPGD block | PNC inhibitor | 12-hLO inh | ALDH1A1 inh
O=C(c1ccncc1)N1CCC[C@@]2(CCN(c3ccccc3)C2)C1 | . | -1% | . | -10% | ?
COc1cccc(CC(=O)N2CCc3nc(-c4ccccc4)c4c(c3C2)CO[C@@H](C)C4)c1 | -9%[9.22 µM] | -4% | . | 0%[11.4 µM] | 12%[13.5 µM]
CCCn1nnc(NC(=O)C(C)Oc2ccc(Cl)cc2Cl)n1 (configuration not stated) | -9% | -20% | 26 | -7% | ?
COc1ccc(C2=CC3=C(Br)C(=O)C(C)(OC(=O)c4cnc5ccccc5n4)C(=O)C3=CO2)cc1 (configuration not stated) | . | -16% | . | 0% | 6%
O=C(NCCc1ccccc1)C1CCN(S(=O)(=O)c2cccs2)CC1 | 0% | -3% | ? | -6% | 10µM*
COC(=O)c1sccc1NS(=O)(=O)c1ccc(OC)cc1 | ? | 20µM* | 13 | -4% | -3%
C=CCNc1sc(C(=O)c2cccs2)c(N)c1C#N | -7% | -7% | -119* | 0% | ?
COc1ccc(OC)c(C(c2nnnn2CC2CCCO2)N2CCN(C)CC2)c1 (configuration not stated) | 8% | -6% | 33 | 1% | ?
O=C(Nc1ccccc1C(=O)O)c1ccc(Br)o1 | -1% | ? | -17 | -8% | 4µM*
O=C(CNc1ccc(Cl)cc1)c1ccc(Br)cc1 | ? | . | . | . | 10µM*
O=c1c(S(=O)(=O)c2ccccc2)cn(Cc2ccc(F)cc2)c2cc(N3CCCCC3)c(F)cc12 | 20%[46 µM] | . | . | . | .
Cc1cc(C)cc(-n2ccnc2SCC(=O)Nc2ccc(C)cc2C)c1 | -2%[46 µM] | . | . | . | .
COc1ccc(Cl)cc1N(C)C(=O)CCc1nc(-c2ccc(C)cc2)no1 | ? | -22% | -1 | -15% | -8%
CC(C)c1ccc(NC(=O)c2cccnc2)cc1 | 7% | -12% | 35 | 0% | -9%
COc1cc(NS(C)(=O)=O)c(OC)cc1NC(=O)c1ccccc1 | 6% | -7% | ? | 1% | 25µM*
COCCCNC(=O)c1ccc(N2CCCC2)c(NS(=O)(=O)c2ccc(C)cc2)c1 | 4% | -25% | 7 | -6% | 14µM*
COC(=O)Cn1c(=NC(=O)C(C)C)sc2c(C)cc(C)cc21 | -12% | -12% | 5 | -2% | -13%
CCCCC(=O)Nc1cccc(OCc2cc(=O)n3ccccc3n2)c1 | -22%[46 µM] | . | . | . | .
CCOc1cc(C(=O)NCCN2CCOCC2)cc(OCC)c1OCC | 3% | -8% | -100* | 7% | 2%
COc1ccccc1Cn1c(SCC(=O)C(C)(C)C)nc2ccccc2c1=O | -12%[46 µM] | . | . | . | .
O=C(COC(=O)c1cccnc1Cl)c1ccccc1 | 9% | -15% | 34 | -1% | -9%
CC/C(=N/Nc1ccc(Cl)cc1)c1cnnc(SC)n1 | -3% | -11% | 100 | 0% | 10µM*
O=C(NCc1nc2ccccc2[nH]1)c1ccco1 | 7% | -4% | -98* | 3% | 2%
CCN(CC)C(=O)c1sc(NC(=O)c2ccncc2)c(C(=O)OC)c1C | 2% | 22µM* | ? | -1% | 14µM*
O=C(c1ccccc1)N1CCN(C(=O)c2ccc([N+](=O)[O-])cc2)CC1 | -7% | -8% | ? | -3% | 2%
SMILES | LMNA splice mod | HPGD block | PNC inhibitor | 12-hLO inh | ALDH1A1 inh
COc1ccccc1N=c1oc2c(OC)cccc2cc1C(=O)NCc1ccco1 | 4% | . | ? | -7% | ?
O=C(NCc1ccco1)c1nc2c(nnn2Cc2cccc(Cl)c2)c(=O)[nH]1 | -1% | 0.35µM* | 57 | -1% | 28µM*
CN(C)c1ccc(N=Cc2nc(-c3ccccc3)oc2OC(=O)c2ccccc2)cc1 | ? | -13% | 27 | 1% | -11%
CC(=O)OC[C@@H]1O[C@@H](O/N=C2/C[C@@H](O)[C@@H](O)[C@@H]3[C@@H]4C(=O)N(C[C@@H]5CCCO5)C(=O)[C@H]4CC[C@@H]23)[C@H](OC(C)=O)[C@H](OC(C)=O)[C@@H]1OC(C)=O | . | . | . | . | -2%[13.5 µM]
CC(=O)Nc1ccc(S(=O)(=O)N2CCN(CCC#N)CC2)cc1 | 0% | 0% | 2 | 0% | -1%
C1CCCC1 | . | -2% | . | -4% | -3%
COc1ccccc1C(=O)C1Nc2ccccc2-c2nnc(SC)nc2O1 (configuration not stated) | -7% | -15% | -104* | -10% | 22µM*
COCCn1c(=O)c(-c2ccccc2)nc2cnc(N3CCN(C)CC3)nc21 | -11% | . | . | . | ?
COc1ccc(NC(=O)c2c(NCc3ccc(N(C)C)cc3)sc3c2CCC3)cc1 | -15%[46 µM] | . | . | . | .
Nc1ccnc(C(F)(F)F)c1C(=O)c1ccccc1 | 6% | -9% | -82* | -6% | -7%
CCOC(=O)CSC(=S)NC(=O)c1ccc(OC)cc1 | -9% | 10µM* | 5 | -1% | ?
C=CCn1c(=S)[nH]c2ccccc2c1=O | -3% | -1% | -24 | 6% | -1%
CCOC(=O)c1ccc(NC(=O)CSc2nc(C)cc(=O)[nH]2)cc1 | 5% | 28µM* | -24 | -9% | -3%
CSc1ccc(C(=O)C2CCCN(C(=O)c3cc4cc(F)ccc4[nH]3)C2)cc1 (configuration not stated) | . | . | . | . | -3%
CC(CC(=O)O)Nc1ccccc1O (configuration not stated) | 14%[46 µM] | . | . | . | -4%
CC1SC(c2ccc(Cl)cc2Cl)NC1=O (configuration not stated) | -10% | -2% | 25 | -5% | 10%
COc1ccccc1N1CCN(C(=O)c2cc(-c3cccc(Cl)c3)on2)CC1 | ? | -15% | -25 | -5% | 20µM*
CCN(CC)c1ccc(C(=S)NC2CCCCC2)cc1 | . | . | . | . | 7.9µM*
CCCCCCCCCCCCCCC[C@@H](O)[C@H](CO)NC(C)=O | . | -11% | . | -6% | 1%
CCCc1c(OCCCOc2ccc(OCC(=O)O)cc2)ccc(CC=O)c1O | . | -4% | . | -6% | 0%
S=C(NCc1ccccc1)Nc1cccc(Cl)c1 | ? | 14µM* | -28 | -12% | 5%
Cc1ccc(NC(=S)NCc2cccs2)cc1 | 5% | 28µM* | 12 | -5% | -7%
COc1ccc(C(=O)Nc2ccccc2N2CCOCC2)cc1[N+](=O)[O-] | 4% | -10% | -9 | 17% | ?
COC(=O)C1=C(C)OC(N)=C(C#N)C1c1ccc(OC)c(CSc2ccccn2)c1 (configuration not stated) | 3% | -18% | -87* | -4% | ?
O=C(COc1cccc(NC(=O)c2cccc([N+](=O)[O-])c2)c1)c1ccc(F)cc1 | ? | -29% | ? | -7% | 0%
